{
  "source": "paper PMC4552634",
  "about": "“A New Set of Chemical Starting Points with Plasmodium falciparum Transmission-Blocking Potential for Antimalarial Drug Discovery” (PLoS ONE, 2015)",
  "note": "The campaign covered roughly 13,000 compounds. About 3,200 (25%) showed an effect of 50% or more. Some of the results follow.",
  "data": [
    {"tested_on": "P. falciparum stage V gametocytes", "parameters": "BacTiter-Glo ATP luminescence viability of purified stage V gametocytes in 384-well plates, per cent inhibition versus DMSO", "conditions": "48 h, 5 µM; inhibitor", "units": {"% Inhibition": "%"}, "values": [
      {"smiles": "C(=Cc1ccccc1)C=NNc1ccnc2ccccc12", "note": "[TCMDC-142061]", "% Inhibition": -65.55},
      {"smiles": "Cc1cc(N[C@@H](CC(C)C)C(=O)NC2CCCC2)nc(NCc2ccccc2C)n1", "note": "[TCMDC-134908]", "% Inhibition": -12.42},
      {"smiles": "O=C(c1cc(-c2cccs2)[nH]n1)N1CCN(S(=O)(=O)c2ccc(Cl)cc2)CC1", "note": "[TCMDC-124702]", "% Inhibition": 54.51},
      {"smiles": "CCN(CC)CCCC(C)N=C(Nc1ccc(C#N)cc1O)Nc1ccccc1Br", "note": "(stereo not drawn) [TCMDC-140130]", "% Inhibition": 34.96},
      {"smiles": "COc1ccc(C(C(=O)NC2CCN(C[C@H](O)c3ccnc4ccc(OC)cc34)CC2)N2CCN(Cc3ccccc3)CC2)cc1", "note": "(stereo partly drawn) [TCMDC-140987]", "% Inhibition": -16.46},
      {"smiles": "CN1CCCN(Cc2cccc(-c3cccc(NC(=O)c4ccc(C#N)cc4)c3)c2)CC1", "note": "[TCMDC-132655]", "% Inhibition": 11.69},
      {"smiles": "COc1ccc(CN=C(N)Nc2nc(-c3ccc(OCCCn4ccnc4)cc3)cs2)cc1", "note": "[TCMDC-138934]", "% Inhibition": 9.829},
      {"smiles": "Cc1ccc2nc(C)cc(NN=Cc3ccc(Cl)cc3)c2c1", "note": "[TCMDC-123976]", "% Inhibition": -8.095},
      {"smiles": "O=C(/C=C/c1ccc(Cl)c(Cl)c1)NC1CCN(Cc2cccc(O)c2)CC1", "note": "[TCMDC-141738]", "% Inhibition": -9.136},
      {"smiles": "COc1ccccc1C(=O)Nc1cccc(N2CCC(NCc3ccc(-n4cccn4)cc3)CC2)c1", "note": "[TCMDC-124643]", "% Inhibition": 0.3581},
      {"smiles": "COc1ccc(-c2onc(C(F)(F)F)c2-c2ccc(Br)cc2)c(O)c1", "note": "[TCMDC-125235]", "% Inhibition": 3.062},
      {"smiles": "CO[C@H](C)[C@H](NC(=O)[C@H](CC(C)C)[C@H](CCC(F)(F)F)N(O)C=O)C(=O)Nc1nccs1", "note": "[TCMDC-138190]", "% Inhibition": 15.4},
      {"smiles": "COc1cc2nc(NC3CCN(Cc4ccccc4)CC3)nc(N)c2cc1OC", "note": "[TCMDC-131886]", "% Inhibition": 84.09},
      {"smiles": "CC(C)C[C@H](NC(=O)c1cc2cc(OCCN3CCNCC3)ccc2o1)C(=O)NC1CC[C@@H](C)N(C(=O)Nc2ccc(Cl)cc2)CC1=O", "note": "(stereo partly drawn) [TCMDC-133539]", "% Inhibition": 8.489},
      {"smiles": "O=C1OC(c2ccccc2)(c2ccccc2)CN1CC1CCN(Cc2ccc(O)c(Cl)c2)CC1", "note": "[TCMDC-136312]", "% Inhibition": 3.668},
      {"smiles": "Cc1ccc(Nc2nc3cc(Nc4ccnc(Nc5cccc(CS(C)(=O)=O)c5)n4)ccc3o2)cc1", "note": "[TCMDC-141957]", "% Inhibition": -56.36},
      {"smiles": "CCCCCCCCOc1ccc(N2C(N)=NC(N)=NC2(C)C)cc1", "note": "[TCMDC-137707]", "% Inhibition": -8.138},
      {"smiles": "COc1ccc2nccc(NC(=O)C3(O)CCC(NCc4ncc5c(c4Cl)OCCO5)CC3)c2n1", "note": "(stereo not drawn) [TCMDC-141562]", "% Inhibition": 2.096},
      {"smiles": "COc1cc(C(=O)N2COCC(CCCN3CCC(N4CCCC4)CC3)(c3ccc(Cl)c(Cl)c3)C2)cc(OC)c1OC", "note": "(stereo not drawn) [TCMDC-141758]", "% Inhibition": 14.16},
      {"smiles": "CC[C@H](C)CNC(=O)c1cncc(-c2cccc(CNCCCc3ccccc3)c2)c1", "note": "[TCMDC-134221]", "% Inhibition": 19.08},
      {"smiles": "Cc1[nH]c(C)c(-c2ccc(Oc3ccc(F)cc3)cc2)c(=O)c1Cl", "note": "[TCMDC-134728]", "% Inhibition": 77.31},
      {"smiles": "CC(C)c1cccc(OCC2CCN(c3ncc(C(=O)NC4CC4)cc3Cl)CC2)c1", "note": "[TCMDC-134260]", "% Inhibition": -10.41},
      {"smiles": "Cc1ccc(NC(=O)Nc2ccc(S(=O)(=O)c3ccc(NC(=O)Nc4ccc(C)c(Cl)c4)cc3)cc2)cc1Cl", "note": "[TCMDC-124273]", "% Inhibition": 85.03},
      {"smiles": "CCOC(=O)/C(=N\\OC(C)(C)C(=O)NCc1ccc(O)c(O)c1)c1csc(NC(c2ccccc2)(c2ccccc2)c2ccccc2)n1", "note": "[TCMDC-132099]", "% Inhibition": -13.25},
      {"smiles": "Cn1cc(C(=O)Nc2cccc(-c3cccc(-c4nc5ccccc5[nH]4)c3)c2)n(C)c1=O", "note": "[TCMDC-137135]", "% Inhibition": -5.62},
      {"smiles": "COC(=O)c1cccc(CNCc2cccc(-c3ccc(-c4nc5cccc(C)c5[nH]4)cc3)c2)c1.O=C(O)C(F)(F)F", "note": "[TCMDC-132952]", "% Inhibition": 25.59},
      {"smiles": "Cc1ccc(NC(=O)C(C)Sc2n[nH]c(-c3ccccc3Br)n2)cc1", "note": "(stereo not drawn) [TCMDC-125166]", "% Inhibition": 75.62},
      {"smiles": "O=C(Nc1cccc(F)c1)NC1CCN(CCCCCNC(=O)C2CC2c2ccc(Cl)c(Cl)c2)CC1", "note": "(stereo not drawn) [TCMDC-136248]", "% Inhibition": 79.62},
      {"smiles": "CCCCCN1CCCC1CNS(=O)(=O)c1cccc(C(=O)Nc2cccc(C#N)c2)c1", "note": "(stereo not drawn) [TCMDC-133690]", "% Inhibition": -52.73},
      {"smiles": "CCC(CC)N1C(=O)C(c2ccccc2)(c2ccccc2)N=C1N", "note": "[TCMDC-136516]", "% Inhibition": -14.59},
      {"smiles": "COc1ccccc1NC(=O)NC1CCN(CCCCCNC(=O)/C=C/c2ccc(Cl)c(Cl)c2)CC1", "note": "[TCMDC-139385]", "% Inhibition": -13.68},
      {"smiles": "CCCc1cc(Cc2cnc(N)nc2N)cc(OC)c1OC", "note": "[TCMDC-137647]", "% Inhibition": 0.312},
      {"smiles": "Fc1ccc(-c2cncc(Nc3ccncc3)n2)cc1", "note": "[TCMDC-134499]", "% Inhibition": 21.35},
      {"smiles": "Cc1cc(N)nc2ccc(-c3ccc(CN)cc3)cc12", "note": "[TCMDC-137785]", "% Inhibition": 97.26},
      {"smiles": "CC(C)/C(=C(/F)CN1C(=O)C(NC(=O)c2cc3ccccc3[nH]2)C(=O)N(c2ccccc2)c2ccccc21)c1ccccc1", "note": "(stereo not drawn) [TCMDC-131897]", "% Inhibition": 34.22},
      {"smiles": "CCCCCCN1CCC(NCc2ccc(C(F)(F)F)cc2)CC1", "note": "[TCMDC-141669]", "% Inhibition": -50.38},
      {"smiles": "COc1cccc(C(O)CNc2ccnc(Nc3cccc(-c4csc(C)n4)c3)n2)c1", "note": "(stereo not drawn) [TCMDC-136574]", "% Inhibition": 8.83},
      {"smiles": "O=C(CCn1c2ccccc2c2ccccc21)NN=Cc1ccco1", "note": "[TCMDC-125735]", "% Inhibition": -6.333},
      {"smiles": "COc1ccccc1N1CCN(CCCCNC(=O)c2ccc(NC(=O)c3ccc4ccccc4c3)cc2)CC1", "note": "[TCMDC-138109]", "% Inhibition": -15.04},
      {"smiles": "COc1cc(NCC(O)CNc2cc(Cl)nc3ccccc23)nc2ccccc12", "note": "(stereo not drawn) [TCMDC-139359]", "% Inhibition": 31.96},
      {"smiles": "Cc1cc(=O)[nH]c2cc(Nc3ccnc(Nc4cccc(C(N)=O)c4)n3)ccc12", "note": "[TCMDC-138710]", "% Inhibition": 20.95},
      {"smiles": "Cc1ccc(-c2cc3nc4c(c(NCCCn5ccnc5)n3n2)CCC4)cc1", "note": "[TCMDC-124390]", "% Inhibition": 12.49},
      {"smiles": "CC1(C)CCC(C)(C)c2c1ccc(C1CCN(CCCCNC(=O)c3ccc(-c4ccc(C#N)cc4)cc3)CC1)c2OCC(N)=O", "note": "[TCMDC-135627]", "% Inhibition": 76.03},
      {"smiles": "OCC1CCN(Cc2ccc(-c3cccc(-c4nc5ccc(F)cc5[nH]4)c3)cc2)CC1", "note": "[TCMDC-133121]", "% Inhibition": 70.65},
      {"smiles": "O=C(Nc1ccc(Cl)cc1F)N[C@H]1CCN(CCCCCNC(=O)C2CC2c2ccc(Cl)c(Cl)c2)C1", "note": "(stereo partly drawn) [TCMDC-136269]", "% Inhibition": 0.8246},
      {"smiles": "COc1cccc(CNC[C@@H](O)[C@H](Cc2ccccc2)NC(=O)c2cc(NC(C)C)cc(N3CCCCS3(=O)=O)c2)c1", "note": "[TCMDC-135205]", "% Inhibition": 28.03},
      {"smiles": "NC(=O)C1CCN(Cc2cccc(-c3ccc(-c4nc5ccc(C(F)(F)F)cc5[nH]4)cc3)c2)CC1", "note": "[TCMDC-132691]", "% Inhibition": -22.66},
      {"smiles": "CN1CCC(N2CCN(Cc3cccc(-c4ccc(-c5nc6ccccc6[nH]5)cc4)c3)CC2)CC1", "note": "[TCMDC-133850]", "% Inhibition": 29.34},
      {"smiles": "CC(=O)N1c2ccccc2C(C)=CC1(C)C", "note": "[TCMDC-123928]", "% Inhibition": -1.243},
      {"smiles": "COc1ccc(CNC2Cc3ccccc3C2)cc1-c1ccc(S(=O)(=O)NCc2ccccc2)s1", "note": "[TCMDC-132252]", "% Inhibition": 67.04},
      {"smiles": "CCCCN1CCN(CCCCNc2c3ccccc3nc3ccccc23)CC1", "note": "[TCMDC-137569]", "% Inhibition": 97.88},
      {"smiles": "O=C(/C=C/c1cccc(C(F)(F)F)c1)NCCCCCN1CCC(c2c[nH]c3ccccc23)CC1", "note": "[TCMDC-139212]", "% Inhibition": -27.28},
      {"smiles": "CC(C)(C)NC(=O)C(c1ccc(F)cc1)N(C(=O)c1ccc(CN2CCOCC2)o1)c1ccc(C2CCCCC2)cc1", "note": "(stereo not drawn) [TCMDC-125562]", "% Inhibition": -47.12},
      {"smiles": "CS(=O)(=O)Nc1ccc(-c2ccc3ccnc(N)c3c2)cc1", "note": "[TCMDC-136788]", "% Inhibition": 43.95},
      {"smiles": "CCCCOc1cc(CNCCCCCCNCc2cc(OCCCC)cc3ccccc23)c2ccccc2c1", "note": "[TCMDC-137824]", "% Inhibition": 36.59},
      {"smiles": "CC1CCC(C(C)C)C(OC(=O)CSc2nnc3c(n2)[nH]c2ccccc23)C1", "note": "(stereo not drawn) [TCMDC-124002]", "% Inhibition": 54.66},
      {"smiles": "CC(C)CC(NC(=O)c1ccc(F)cc1)C(=O)N[C@H](/C=N/N1CCNC1=O)CC(C)C", "note": "(stereo partly drawn) [TCMDC-136214]", "% Inhibition": 16.28},
      {"smiles": "COc1ccc(-c2ccc(CNC(=O)c3ccc(C#N)cc3)c(F)c2)cc1CN1CCCN(C)CC1", "note": "[TCMDC-133368]", "% Inhibition": -37.75},
      {"smiles": "c1ccc(C(c2cccs2)N2CCN(Cc3ccc(OCCCN4CCCCC4)cc3)CC2)cc1", "note": "(stereo not drawn) [TCMDC-141954]", "% Inhibition": 38.42},
      {"smiles": "CCOc1ccc(Nc2ccc3nonc3c2S(=O)(=O)Nc2ccc(OCC)cc2)cc1", "note": "[TCMDC-138325]", "% Inhibition": -11.05},
      {"smiles": "O=C(Nc1cccc(OC2CCN(Cc3ccsc3)CC2)c1)c1ccc(C(F)(F)F)cc1", "note": "[TCMDC-133737]", "% Inhibition": -11.34},
      {"smiles": "N#Cc1ccc(C(=O)Nc2ccc(Cl)c(N3CCN(CCc4ccccc4)CC3)c2)cc1", "note": "[TCMDC-133534]", "% Inhibition": -15.74},
      {"smiles": "NC1CCN(CCNCc2cccc(-c3ccc(-c4nc5ccc(F)cc5[nH]4)cc3)c2)C1", "note": "(stereo not drawn) [TCMDC-133857]", "% Inhibition": 75.97},
      {"smiles": "CCNc1cc(C(=O)N[C@@H](Cc2ccccc2)[C@H](O)CNC2(CC(C)C)CC2)cc(N2CCCCS2(=O)=O)c1", "note": "[TCMDC-135258]", "% Inhibition": -2.163},
      {"smiles": "CCCCn1c(Sc2ccc(C#N)c([N+](=O)[O-])c2)nnc1-c1cccc(Cl)c1", "note": "[TCMDC-135579]", "% Inhibition": 86.95},
      {"smiles": "Cc1nn(-c2ccccc2)nc1C(=O)NC1CCN(CCNC(=O)c2ccc(Cl)c(Cl)c2)CC1", "note": "[TCMDC-141951]", "% Inhibition": 7.25},
      {"smiles": "COc1ccc(NC(=O)Nc2cccc(-c3cccc(-c4nc5c(C)cccc5[nH]4)c3)c2)cc1", "note": "[TCMDC-133247]", "% Inhibition": -12.94},
      {"smiles": "O=C(Nc1cccc(-c2ccc(-c3nc4ccc(C(F)(F)F)cc4[nH]3)cc2)c1)c1ccoc1", "note": "[TCMDC-136848]", "% Inhibition": -29.98},
      {"smiles": "C=Cc1cc(NC(=O)N2CCc3cc(OC)c(C(F)(F)F)cc32)cc(-c2cccnc2)c1", "note": "[TCMDC-139030]", "% Inhibition": -6.517}
    ]}
  ]
}
